Drawing on PubChem BioAssay (NCATS), this text covers Potency for 13 compounds.

Records with an inconclusive call do not appear. The source made the active and inactive calls. Calls come from the whole dose curve; as a rule, active = well fitted inhibition curve with a large enough effect; inconclusive = small, poorly fitted or top-dose-only effect; inactive = flat fitted curve, though single readings scatter.

Assay in all cases: qHTS profiling for inhibitors of Plasmodium falciparum proliferation (AID 504749); note: nearly all actives have a fitted effect of over 60% in size
Settings in all cases: P. falciparum in erythrocytes, SYBR Green DNA, 72 h; series mostly up to 28.7 µM
In general terms: Quantitative high-throughput screening tests each substance at several concentrations.

The subject of experiment [1] is CP252. A digest of the protocol: (§1)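 P. falciparum-infected erythrocytes (0.3% parasitemia, 2.5% hematocrit) incubated with compound 72 h at 37 C, 5% CO2. Parasite DNA detected by SYBR Green after lysis, overnight at room temperature; normalised to 0.29 uM artemisinin and DMSO.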
Experiment [2] deals with CP256. A digest of the protocol:
as §1

Experiment [3] deals with CP260. A digest of the protocol: as §1
Experiment [4] deals with CP262. A digest of the protocol: as §1
The test system of experiment [5] is CP265. A digest of the protocol: as §1
For experiment [6], the system named is CP266. A digest of the protocol:
as §1

Experiment [7] has as its system CP268. A digest of the protocol: as §1
Experiment [8] deals with CP269. A digest of the protocol: as §1
The test system of experiment [9] is CP286. A digest of the protocol:
as §1

Experiment [10] relates to CP291. A digest of the protocol: as §1
For experiment [11], the system named is CP297. A digest of the protocol: as §1
Experiment [12] has as its system CP305. A digest of the protocol:
as §1

Experiment [13] has as its system CP315. A digest of the protocol: as §1
Experiment [14] concerns CP325. A digest of the protocol: as §1
In experiment [15] the test system is CP329. A digest of the protocol:
as §1

In experiment [16] the test system is CP335. A digest of the protocol:
as §1

Experiment [17] deals with DFO2036. A digest of the protocol: as §1
In experiment [18] the test system is DIV14. A digest of the protocol: as §1
The test system of experiment [19] is DIV17. A digest of the protocol:
as §1

The test system of experiment [20] is DIV30. A digest of the protocol:
as §1
Potency is the fitted concentration of half-maximal effect.

Regarding `COc1cc2c(cc1OC)-c1cc(=Nc3c(C)cc(C)cc3C)n(C)c(=O)n1CC2`, the Potency is 11.2 µM (active) in [1]; 4.47 µM (active) in experiment [2]; 3.16 µM (active) in [3]; 4.78 µM (active) in [4]; 7.94 µM (active) in experiment [5]; 6.75 µM (active) in experiment [6]. For the same compound, the Potency was 1.51 µM (active) in experiment [7]; 4.78 µM (active) in [8]; 2 µM (active) in experiment [9]; 2.13 µM (active) in experiment [10]; 5.36 µM (active) in [11]; 3.79 µM (active) in [12]. The Potency was 6.75 µM (active) in experiment [13]; 4.26 µM (active) in experiment [14]; 4.78 µM (active) in experiment [15]; 4.26 µM (active) in experiment [16]; 3.55 µM (active) in experiment [17]; 3.01 µM (active) in [18]. Further, the Potency in experiment [19] was 3.38 µM (active); in experiment [20], 6.01 µM (active).
In the case of `CN1CCN(C2=Nc3ccccc3Oc3ccc(Cl)cc32)CC1`, the Potency result in [1], in experiment [2], in [3], in experiment [4], in experiment [5] and in experiment [6] was “inactive” each time. Besides, the Potency entry in experiment [7], in experiment [8], in experiment [9], in experiment [10], in experiment [11] and in experiment [12] was “inactive” in each case. Moreover, the Potency entry in experiment [13], in experiment [14], in [15], in experiment [16], in experiment [17] and in experiment [18] was “inactive” throughout. The Potency entry in experiment [19] and in [20] was “inactive” in each case.
As for `Cc1nc2c([nH]1)c(=O)n(C)c(=O)n2Cc1ccco1`, the Potency result in experiment [1], in experiment [2], in experiment [3], in [4], in [5] and in experiment [6] was “inactive” each time. The Potency result in experiment [7], in experiment [8], in experiment [9], in experiment [10], in [11] and in experiment [12] was “inactive” each time. Also, the Potency entry in experiment [13], in experiment [14], in experiment [15], in experiment [16], in [17] and in experiment [18] was “inactive” in each case. The Potency result in [19] and in [20] was “inactive” in each case.
Turning to `CC(=O)OCC1=C(C(=O)O)N2C(=O)[C@@H](NC(=O)Cc3cccs3)[C@H]2SC1`, the Potency result in experiment [1], in [2], in experiment [3], in experiment [4], in [5] and in experiment [6] was “inactive” throughout. The Potency result in [7], in [8], in experiment [9], in experiment [10], in experiment [11] and in experiment [12] was “inactive” each time. The Potency result in experiment [13], in experiment [14], in experiment [15], in experiment [16], in experiment [17] and in experiment [18] was “inactive” each time. Besides, the Potency result in experiment [19] and in experiment [20] was “inactive” in each case.
For `COc1ccc([C@@H]2Sc3ccccc3N(CCN(C)C)C(=O)[C@@H]2OC(C)=O)cc1`, the Potency result in experiment [1], in experiment [2], in [3], in [4], in experiment [5] and in [6] was “inactive” in each case. Further, the Potency entry in [7], in experiment [8], in experiment [9], in experiment [10], in experiment [11] and in experiment [12] was “inactive” each time. For the same compound, the Potency entry in experiment [13], in experiment [14], in experiment [15], in experiment [16], in experiment [17] and in [18] was “inactive” throughout. For the same compound, the Potency entry in [19] and in experiment [20] was “inactive” throughout.
For the compound `O=C(O)CN(CCOCCOCCN(CC(=O)O)CC(=O)O)CC(=O)O`, the Potency entry in experiment [1], in experiment [2], in experiment [3], in [4], in experiment [5] and in experiment [6] was “inactive” each time. The Potency entry in experiment [7], in experiment [8], in experiment [9], in experiment [10], in experiment [11] and in experiment [12] was “inactive” in each case. For the same compound, the Potency entry in experiment [13], in [14], in experiment [15], in experiment [16], in [17] and in experiment [18] was “inactive” throughout. For the same compound, the Potency result in experiment [19] and in [20] was “inactive” in each case.
On to `NCCCNCCSP(=O)(O)O`, for which the Potency result in [1], in [2], in experiment [3], in experiment [4], in experiment [5] and in [6] was “inactive” in each case. Besides, the Potency entry in experiment [7], in experiment [8], in experiment [9], in [10], in [11] and in experiment [12] was “inactive” in each case. In addition, the Potency result in experiment [13], in experiment [14], in [15], in [16], in experiment [17] and in experiment [18] was “inactive” throughout. The Potency result in experiment [19] and in experiment [20] was “inactive” in each case.
As to `C[N+](C)(C)CCOC(N)=O`, the Potency result in experiment [1], in experiment [2], in experiment [3], in [4], in [5] and in [6] was “inactive” in each case. Moreover, the Potency result in [7], in [8], in experiment [9], in [10], in [11] and in experiment [12] was “inactive” in each case. Further, the Potency result in [13], in [14], in [15], in experiment [16], in [17] and in experiment [18] was “inactive” in each case. Further, the Potency result in [19] and in experiment [20] was “inactive” in each case.
Turning to `CCN1CCC[C@H]1CNC(=O)c1c(O)c(Cl)cc(Cl)c1OC`, the Potency result in [1], in experiment [2], in [3], in experiment [4], in experiment [5] and in experiment [6] was “inactive” throughout. Moreover, the Potency entry in experiment [7], in experiment [8], in experiment [9], in experiment [10], in [11] and in [12] was “inactive” in each case. For the same compound, the Potency result in experiment [13], in [14], in experiment [15], in experiment [16], in [17] and in experiment [18] was “inactive” throughout. Further, the Potency result in experiment [19] and in experiment [20] was “inactive” throughout.
Take `CC(=O)[C@@]1(O)CC[C@H]2[C@@H]3CCC4=CC(=O)CC[C@]4(C)[C@H]3CC[C@@]21C`: the Potency result in experiment [1], in experiment [2], in [3], in experiment [4], in experiment [5] and in experiment [6] was “inactive” throughout. Moreover, the Potency entry in experiment [7], in experiment [8], in [9], in [10], in experiment [11] and in experiment [12] was “inactive” throughout. Besides, the Potency entry in [13], in experiment [14], in experiment [15], in experiment [16], in experiment [17] and in experiment [18] was “inactive” throughout. The Potency result in [19] and in [20] was “inactive” throughout.
Regarding `CC(C(=O)O)c1ccc(CC2CCCC2=O)cc1` (stereo not given), the Potency entry in experiment [1], in experiment [2], in [3], in [4], in experiment [5] and in experiment [6] was “inactive” in each case. Moreover, the Potency entry in experiment [7], in experiment [8], in experiment [9], in experiment [10], in experiment [11] and in experiment [12] was “inactive” in each case. Moreover, the Potency entry in [13], in experiment [14], in [15], in experiment [16], in experiment [17] and in experiment [18] was “inactive” throughout. For the same compound, the Potency result in experiment [19] and in [20] was “inactive” in each case.
On to `COCC(=O)O[C@]1(CCN(C)CCCc2nc3ccccc3[nH]2)CCc2cc(F)ccc2[C@@H]1C(C)C`, for which the Potency in experiment [1] was 4.47 µM (active); in experiment [2], 4.47 µM (active); in [3], 1.58 µM (active); in [4], 6.75 µM (active); in experiment [5], 4.47 µM (active); in [6], 6.75 µM (active). Moreover, the Potency in experiment [7] is 5.36 µM (active); in experiment [8], 2.69 µM (active); in [9] it was 1.58 µM (active); in [10] it was 4.78 µM (active); in experiment [11], 0.849 µM (active); in experiment [12], 6.01 µM (active). Besides, the Potency was 6.75 µM (active) in experiment [13]; 6.75 µM (active) in experiment [14]; 4.78 µM (active) in [15]; 1.9 µM (active) in experiment [16]; 1.26 µM (active) in experiment [17]; 0.953 µM (active) in experiment [18]. For the same compound, the Potency in experiment [19] was 0.601 µM (active); in experiment [20], 3.38 µM (active).
On to `NC(Cc1ccc(Cl)cc1)C(=O)O` (stereo not given), for which the Potency result in [1], in experiment [2], in experiment [3], in experiment [4], in experiment [5] and in experiment [6] was “inactive” throughout. Also, the Potency entry in [7], in experiment [8], in [9], in [10], in experiment [11] and in [12] was “inactive” in each case. Besides, the Potency result in [13], in experiment [14], in [15], in experiment [16], in [17] and in experiment [18] was “inactive” each time. Also, the Potency result in experiment [19] and in experiment [20] was “inactive” throughout.
